Compounds with a hit are over-represented: about 7.9% of the library has one in this group of screens.
HT1080 IDH1KD tx – toxicity to HT-1080 IDH1 knockdown cells (counter line); HT-1080 IDH1 knockdown viability, ATP luminescence, 48 h; Potency, µM (series often up to 46.1 µM), for the others: at the top dose activity, negative = toxicity, actives largely listed as cytotoxic; 360,000 tested, 2% active; AID 686971;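 note: 0% = DMSO wells and -100% = cell-free medium wells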
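Viability of IDH1-knockdown HT-1080 fibrosarcoma cells was assessed by CellTiter-Glo after 48 h at 37 °C with titrated compound; concentration-effect curves were classified by fit quality and response size.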
MCF10A rereplic – DNA re-replication induction in MCF 10a cells; MCF 10A DNA re-replication, Hoechst nuclear intensity, 48 h; Potency, µM (titrated, usually from 46.1 µM), inactives show at the highest dose activity, positive = re-replication, usual class: activators; 350,000 tested, 2.9% active; AID 624296; note: % of control where 0% means no effect; nearly all actives have a fitted effect of over 50% in size
HT1080-NT tox – kills 2HG-producing HT-1080-NT fibrosarcoma cells; Potency, µM (series often up to 46.1 µM), for the others: at the top dose activity, negative = less viability, hits mostly cytotoxic; 360,000 tested, 1.6% active; HT-1080-NT fibrosarcoma viability, CellTiter-Glo ATP luminescence, 48 h; AID 686970;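 note: NT is the 2HG producing partner of a matched IDH1 knockdown line; 0% = DMSO-treated cells and -100% = media-only wells without cells; nearly all actives have a fitted effect of over 55% in size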
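Luminescent CellTiter-Glo readout after 48 hours of compound exposure at 37 degrees C defined viability of HT-1080-NT cells. Activity was normalized to DMSO wells and cell-free media wells; concentration-response curves were fitted and assigned curve classes.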
KB-3-1 tox – kills parental KB-3-1 adenocarcinoma cells; Potency, µM (titrated, usually from 46.1 µM), most hits filed as cytotoxic; 400,000 tested, 1.4% active; KB-3-1 viability, CellTiter-Glo ATP luminescence, 72 h; note: % is set by controls: 0 for no effect and ±100 for the full control effect; nearly all actives have a fitted effect of over 60% in size
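Luminescent ATP read-out (CellTiter-Glo) measures survival of drug-naive KB-3-1 cells after 72 h compound exposure at 37 °C. Titration series was screened from lowest to highest concentration, with DMSO vehicle plates as background controls.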
SW480 rerep – induces DNA re-replication in SW480 colon adenocarcinoma cells; SW480 DNA re-replication, Hoechst DNA content imaging, 48 h; 340,000 tested, 1.8% active; Potency, µM (top dose mostly 46.1 µM), for the others: top-dose re-replication activation, usual class: activators; AID 624297; note: % of control where 0% means no effect; nearly all actives have a fitted effect of over 55% in size
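DNA re-replication was detected as more nuclei of elevated Hoechst intensity after 48 hr exposure to compound (23 nL pinned per well of 250 cells).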
KB-V1 MDR tox – kills drug-selected multidrug resistant KB-V1 cells; KB-V1 MDR cells viability, CellTiter-Glo, 72 h; Potency, µM (highest dose often 46.1 µM), hits mostly cytotoxic; 400,000 tested, 3.4% active; note: % is set by controls: 0 for no effect and ±100 for the full control effect; nearly all actives have a fitted effect of over 60% in size
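Readout: CellTiter-Glo luminescence, 10 min after addition. Cells: KB-V1 MDR subline, 72 h at 37 degrees C with compound. Analysis: corrected, normalized data fitted to concentration-effect curves.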
Active calls of the source: *; i = inactive; ? = inconclusive; nt = no result given; ! = a repeat was not active; [ ] = another dose, or the depositor's remark. Calls come from the whole dose curve; as a rule, active = well fitted curve in the direction sought with a large enough effect; inconclusive = small, poorly fitted or top-dose-only effect, or another doubt; inactive = no such curve, though single readings can be large; an effect the other way counts as inactive or inconclusive. Potency is the fitted concentration of half-maximal effect.

SMILES	HT1080 IDH1KD tx	MCF10A rereplic	HT1080-NT tox	KB-3-1 tox	SW480 rerep	KB-V1 MDR tox
COc1ccc(F)cc1C(=O)C1CCCN(Cc2cn(C)c3ccccc23)C1 (stereo unspecified)	?	9.2µM*	?	i	15µM*	i
CN(CC(=O)Nc1ccc(F)c(F)c1F)C(=O)C1CCCO1 (stereo unspecified)	2%	0%	-1%	i	2%	?
CCOC(=O)c1cccc(NC(=O)N2CC=C(c3c[nH]c4ccccc34)CC2)c1	nt	nt	nt	i	nt	i
C=C1C(=O)[C@]23C[C@H]1CCC2[C@]1(C)C(=O)CC[C@@](C)(C(=O)O)C1C[C@@H]3O (stereo partly specified)	8.2µM*	nt	6.5µM*	?	nt	i
N/C(=N\S(=O)(=O)c1cc(C(F)(F)F)cc(C(F)(F)F)c1)c1ccncc1	-3%	1%	4%	i	-1%	i
Cc1cccc(NC(=O)CN(CC2CCCO2)C(=O)c2ccc(S(C)(=O)=O)cc2)c1C (stereo unspecified)	4%	2%	0%	i	-20%	i
CCCCOCCCNC(=S)Nc1ccc(S(=O)(=O)N2CCOCC2)cc1	0%	20%	-12%	?	63%	18µM*
C/C(=N/Nc1ccc(C(=O)O)cc1)c1ccc2c(c1)Nc1ccccc1S2	-21%	16µM*	-9%	i	18µM*	i
Cc1c(OC(C)C(=O)NCC(O)c2ccccc2)ccc2c3c(c(=O)oc12)CCC3 (stereo unspecified)	-4%	-15%	-3%	i	-1%	i
CCC(=O)OCCNc1cc(Sc2nccn2C)c2nonc2c1[N+](=O)[O-]	?	?	15µM*	?	nt	i
CCOC(=O)c1c(NC(=S)N2CCN(C)CC2)sc2c1CCN(C(=O)OCC)C2	18µM*	?	21µM*	i	?	i
CCn1c(SCC(=O)c2[nH]c(C)c(C(C)=O)c2C)nnc1-c1cccs1	-10%	1%	-2%	?	-1%	2.6µM*
Clc1cccc(CNc2ccn3nc(-c4cccc(OCc5ccccc5)c4)cc3n2)c1	9.2µM*	nt	?	?	nt	i
Cc1ccc(CNC(=O)C(=O)NCC2OCCCN2S(=O)(=O)c2cccs2)cc1 (stereo unspecified)	-9%	0%	0%	i	19%	i
COc1ccc(N/C=C/C(=O)c2ccccc2)cc1	-21%	2%	-24%	i	0%	i
NNC(=O)CSc1c(-c2ccccc2)c2cc(Cl)ccc2[nH]c1=O	-2%	11%	-2%	i	-8%	i
N#C/C(=C/c1ccc(Sc2nc3ccccc3[nH]2)o1)c1cccc(Br)c1	?	?	?	?	30%	18µM*
CCn1cc(C(=O)NCCCN2CCC(C)CC2)c(=O)c2cc(S(=O)(=O)N(C)C3CCCCC3)ccc21	-4%	-10%	-6%	i	3%	?
CC1CC(C)CN(S(=O)(=O)c2ccc(C(=O)N3CCOCC3)cc2)C1 (stereo unspecified)	9%	1%	5%	nt	-8%	nt
CC(C)NC(=S)N/N=C1\CCCc2ccccc21	-4%	23%	-8%	i	?	i
Nc1nc(NCc2ccco2)nc(Nc2ccccc2)c1[N+](=O)[O-]	4%	-1%	-1%	i	-9%	?
CCC(C)Sc1ccc(-c2nc3cc(C)ccn3c2NC2CCCCC2)cc1 (stereo unspecified)	?	?	21µM*	?	?	?
COc1ccc(CCNC(=O)/C=C/c2ccc(S(=O)(=O)N3CCOCC3)cc2)cc1	-1%	8%	-4%[9.24 µM]	i	4.1µM*	i
Cn1c(SSc2ccc(-c3cccnc3)n2C)ccc1-c1cccnc1	12µM*	204%	10µM*	?	?	?
CCC1=Nc2cc(C(=O)NCCc3ccccc3)ccc2Sc2ccc(Cl)cc21	nt	nt	nt	10µM*	nt	i
SMILES	HT1080 IDH1KD tx	MCF10A rereplic	HT1080-NT tox	KB-3-1 tox	SW480 rerep	KB-V1 MDR tox
CC1(c2ccc(Cl)cc2)NC(=O)N(CC(=O)Nc2ccc(N3CCCCC3)cc2)C1=O (stereo unspecified)	-3%	0%	5%	i	15%	i
CC(=O)/C(=N/Nc1ccccc1Cl)Sc1nnc(C(O)c2ccccc2)n1-c1ccccc1 (stereo unspecified)	0%	1%	-1%	i	1%	16µM*
Fc1cccc(F)c1/C=N/Nc1ccccn1	1%	?	1%	i	27%	i
COc1ccc(Cl)cc1C(=O)Nc1ccccc1N1CCN(C)CC1	-1%	28%	-7%	i	14%	5.8µM*
COc1cc(CNc2ccc3[nH]c(=O)[nH]c3c2)cc(Cl)c1OCc1ccccc1F	nt	nt	nt	i	nt	i
Cc1cc(=O)[nH]c(NNC(=O)c2ccc(Cl)cc2)n1	1%	nt	2%	i	nt	i
CC(OC(=O)[C@@H]1CCCN1C(=O)c1cccs1)C(=O)Nc1cccc([N+](=O)[O-])c1 (stereo partly specified)	6%	-8%	0%	nt	-1%	nt
C=CCn1c(SCC(=O)Nc2cccnc2Cl)nnc1-c1ccc(Cl)cc1	0%	1%	7%	i	-1%	5.2µM*
Cc1cc(F)ccc1C(O)c1ncc(-c2ccccc2F)[nH]1 (stereo unspecified)	-11%	nt	-10%	i	nt	i
Cc1cc(NC(=O)c2ccc3c(c2)OCO3)ccc1NC(=O)c1ccco1	18µM*	-16%	?	?	2%	?
CCOc1cc(/C=C2\N=C(C)OC2=O)cc(Br)c1OCC(=O)OC	13%	9.2µM*	-4%	i	12µM*	i
COc1ccc(-c2cc3ccccc3oc2=O)cc1NC(=O)c1ccc(Br)o1	-29%	25%	-13%	i	26%	i
COc1cc(OC)c(/C=C/c2c3ccccc3cc[n+]2C)c(OC)c1	nt	nt	nt	?	nt	i
COc1ccc(C2=Nn3c(nnc3-c3ccccc3OC)SC2)cc1OC	?	0.37µM*	0.46µM*	0.013µM*	0.37µM*	1.2µM*!
CN(/N=C/c1ccc(N(C)C)cc1)C1=NS(=O)(=O)c2ccccc21	?	8.2µM*	?	?	7.3µM*	i
CC1CN(c2ccccn2)C(C)CN1C(=S)Nc1ccccc1 (stereo unspecified)	23%	-1%	11%	i	-3%	23µM*
COc1ccccc1-c1c(C)oc2c(CN3CCCCC3C)c(O)ccc2c1=O (stereo unspecified)	10%	0%	9%	i	-3%	i
